From PubChem BioAssay AID720641 (ICCB-Longwood Screening Facility, Harvard Medical School, 2013)
Out of some 170,000 compounds screened, about 900 (0.53%) were called active.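 How the source made its calls: active means relative growth at most 50% at the other temperature and 20+ points below 30 °C, or under 10% at both; inactive means the rest, inconclusive results apart.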 The full list was thinned out, with actives kept by preference.

Test: S. aureus growth inhibition at 42 and 30 °C, primary screen, LtaS inhibitor project, RN4220, two temperatures (AID 720641)
Conditions: OD600, 20 h, 42 °C, stronger effect = lower value

SMILES	relative growth	relative growth (measured here: growth at 30 °C)
[C-]#[N+]c1ccc(Cl)cc1C(C)S(=O)(=O)c1ccc(C)cc1 (stereo not given)	4.29% (active)	7.07%
CN1C(=O)C(C(=O)O)C2CC1Oc1ccccc12 (stereo not given)	91.5% (inactive)	72.8%
O=C(Cn1cc(/C=C2/C(=O)NC(=O)N(Cc3ccco3)C2=O)c2ccccc21)NCC1CCCO1 (stereo not given)	98.4% (inactive)	86.3%
Cc1cc(N2CCNCC2)nc(C)n1	91.3% (inactive)	82.9%
CN(C)c1ccc(/C=C2/C(=O)C3CCN2CC3)cc1	112% (inactive)	95.5%
